Reference: PubChem BioAssay (NCATS)
Inconclusive results are not listed. Unmarked numbers belong to inactive results. Activity calls are given as the source filed them. Calls follow the shape of the dose curve; as a rule, active = well fitted curve in the direction sought with a large enough effect; inconclusive = small, poorly fitted or top-dose-only effect, or another doubt; inactive = no such curve, though single readings can be large; an effect the other way counts as inactive or inconclusive.

test: qHTS of pediatric cancer cell lines to identify multiple opportunities for drug repurposing: Primary screen for Rh41 cells (AID 1347108); conditions: Rh41 rhabdomyosarcoma viability, CellTiter-Glo luminescence, 48 h; series mostly up to 46 µM; activity change, negative = cytotoxic: at the top concentration; also: nearly all actives have a fitted effect of over 70% in size;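 as to activity change, negative = cytotoxic: luminescence drop marks cytotoxic hits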
Method in brief: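 Readout: CellTiter-Glo luminescence, 48 h treatment. Controls DMSO (neutral) and bortezomib 2.3 µM final (positive). Potency and efficacy taken from primary-screen concentration-response curves.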
Potency is read from the fitted curve at half-maximal effect.

Row | SMILES | Potency | activity change, negative = cytotoxic [%]
1 | Cc1ccc(C(N)=O)cc1Nc1nccc(-c2cn(C(C)C)c3cnccc23)n1 | 18700 nM (active) | –
2 | Nc1ccccc1NC(=O)c1ccc(CNc2nccc(-c3cccnc3)n2)cc1 | 1180 nM (active) | –
3 | CC(C)c1cnn2c(NCc3ccccc3)cc(N[C@@H](CO)[C@H](O)CO)nc12 | 743 nM (active) | –
4 | CN(C)CCCN=c1c2ccccc2n(C)c2[nH]c(=O)n(C)c(=O)c12 | 9350 nM (active) | –
5 | O=C(Cc1ccc(-c2ccc(OCCN3CCOCC3)cc2)cn1)NCc1ccccc1 | 29.6 nM (active) | –
6 | Cc1ccc2nc(NC(=O)CSc3nc4c(c(=O)n3-c3ccccc3)SCC4)sc2c1 | 14800 nM (active) | –
7 | Cc1cc(C(=O)N2CCN(c3cccc(Cl)c3)CC2)n(-c2ccccc2)n1 | 2350 nM (active) | –
8 | O=C(NC1CCNCC1)c1[nH]ncc1NC(=O)c1c(Cl)cccc1Cl | 743 nM (active) | –
9 | Cc1nc2cnc3ccc(C#Cc4cccnc4)cc3c2n1-c1ccc(C(C)(C)C#N)cc1 | 83.3 nM (active) | –
10 | CC(C)(C)NC(=O)[C@H]1CN(Cc2cccnc2)CCN1C[C@@H](O)C[C@@H](Cc1ccccc1)C(=O)N[C@H]1c2ccccc2C[C@H]1O | 3720 nM (active) | –
11 | Cc1nc(Nc2n[nH]c3c2CN(C(=O)N[C@H](CN(C)C)c2ccccc2)C3(C)C)c2sccc2n1 | 6620 nM (active) | –
12 | CCOc1cc2ncc(C#N)c(Nc3ccc(F)c(Cl)c3)c2cc1NC(=O)C=CCN(C)C | 1870 nM (active) | –
13 | Nc1ccn([C@@H]2O[C@H](CO)[C@H](O)C2(F)F)c(=O)n1 | – | -12.7
14 | C=CCn1c(=O)c2cnc(Nc3ccc(N4CCN(C)CC4)cc3)nc2n1-c1cccc(C(C)(C)O)n1 | 469 nM (active) | –
15 | Cc1c(Cn2c(C)nc3c(C(=O)O)cc(N4CCOCC4)cc32)cccc1C(F)(F)F | 7430 nM (active) | –
16 | CC(=O)Nc1nc(C)c(-c2ccc(Cl)c(S(=O)(=O)NCCO)c2)s1 | 6620 nM (active) | –
17 | Cn1c(=O)n(-c2ccc(C(C)(C)C#N)cc2)c2c3cc(-c4cnc5ccccc5c4)ccc3ncc21 | 132 nM (active) | –
18 | C=C1C(=CC=C2CCC[C@]3(C)[C@@H]([C@H](C)C=C[C@H](C)C(C)C)CC[C@@H]23)C[C@@H](O)C[C@@H]1O | 935 nM (active) | –
19 | Cc1cc(Nc2ncnc3ccc(-c4ccc(CNCCS(C)(=O)=O)o4)cc23)ccc1Oc1ccn2ncnc2c1 | 11800 nM (active) | –
20 | Cc1c(CN2CCN(S(C)(=O)=O)CC2)sc2c(N3CCOCC3)nc(-c3cnc(N)nc3)nc12 | 148 nM (active) | –
21 | Cc1cnc(Nc2ccc(F)cc2Cl)nc1-c1c[nH]c(C(=O)N[C@H](CO)c2cccc(Cl)c2)c1 | 18700 nM (active) | –
22 | CN(c1ncccc1CNc1nc(Nc2ccc3c(c2)CC(=O)N3)ncc1C(F)(F)F)S(C)(=O)=O | 9350 nM (active) | –
23 | COc1cc2c(NC3CCN(C(C)C)CC3)nc(C3CCCCC3)nc2cc1OCCCN1CCCC1 | 11800 nM (active) | –

test: qHTS of pediatric cancer cell lines to identify multiple opportunities for drug repurposing: Confirmatory screen for NB1643 cells (AID 1347109); conditions: NB1643 neuroblastoma cell viability; series mostly up to 45.9 µM; activity change, negative = cytotoxic: at the top concentration; also: nearly all actives have a fitted effect of over 45% in size;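 as to activity change, negative = cytotoxic: plate controls were DMSO for no effect and bortezomib for full effect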
Method in brief: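 Viability after 48 h compound treatment at 37C, 500-1,000 cells/well, read as ATP luminescence with CellTiter-Glo. Primary screens used 11-point (MIPE, 0.78 nM-46 µM) or 8-point (NPC, 0.59 nM-46 µM) final concentrations; follow-up screens used 11-point dilutions.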

Row | SMILES | Potency | activity change, negative = cytotoxic [%]
24 | CC(C)c1cc(C(=O)N2Cc3ccc(CN4CCN(C)CC4)cc3C2)c(O)cc1O | 369 nM (active) | –
25 | CN(C)CCCN=c1c2ccccc2n(C)c2[nH]c(=O)n(C)c(=O)c12 | 23300 nM (active) | –
26 | Cc1cnc(-c2cnc(NCCNc3ccc(C#N)cn3)nc2-c2ccc(Cl)cc2Cl)[nH]1 | – | -4
27 | CS(=O)(=O)N1CCN(Cc2cc3nc(-c4cccc5[nH]ncc45)nc(N4CCOCC4)c3s2)CC1 | 8510 nM (active) | –
28 | CC[C@@H]1C(=O)N(C)c2cnc(Nc3ccc(C(=O)NC4CCN(C)CC4)cc3OC)nc2N1C1CCCC1 | 3290 nM (active) | –
29 | Cn1c2ccccc2c2c3c(c4c5ccccc5n(CCC#N)c4c21)CNC3=O | 20800 nM (active) | –
30 | Cc1nc2cnc3ccc(C#Cc4cccnc4)cc3c2n1-c1ccc(C(C)(C)C#N)cc1 | 12000 nM (active) | –
31 | Cc1c(NC(=O)OC[C@@H]2COCCN2)cn2ncnc(Nc3ccc4c(cnn4Cc4cccc(F)c4)c3)c12 | – | -32.9
32 | CCN1CCN(Cc2ccc(-c3cc4c(N[C@H](C)c5ccccc5)ncnc4[nH]3)cc2)CC1 | 13500 nM (active) | –
33 | Cc1c(Cn2c(C)nc3c(C(=O)O)cc(N4CCOCC4)cc32)cccc1C(F)(F)F | – | -18.5
34 | CC(=O)Nc1nc(C)c(-c2ccc(Cl)c(S(=O)(=O)NCCO)c2)s1 | 16500 nM (active) | –
35 | Cc1c(CN2CCN(S(C)(=O)=O)CC2)sc2c(N3CCOCC3)nc(-c3cnc(N)nc3)nc12 | 1310 nM (active) | –
36 | COc1cc2c(NC3CCN(C(C)C)CC3)nc(C3CCCCC3)nc2cc1OCCCN1CCCC1 | 23300 nM (active) | –
37 | CCNC(=O)Nc1ccc2ncc(Nc3ccc(C)cc3)nc2n1 | – | -5.67

test: qHTS of pediatric cancer cell lines to identify multiple opportunities for drug repurposing: Confirmatory screen for A673 cells (AID 1347110); conditions: A673 Ewing sarcoma cell viability; series mostly up to 45.9 µM; activity change, negative = cytotoxicity: at the top concentration;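 also: cells exposed to compound for 48 h before the viability read; nearly all actives have a fitted effect of over 65% in size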;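 as to activity change, negative = cytotoxicity: plate controls were DMSO neutral control for no effect and bortezomib positive control for full effect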
Method in brief: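 qHTS titration format: primary MIPE 0.78 nM-46 µM (11 pts), NPC 0.59 nM-46 µM; confirmation 11 pts. 48 h, CTG luminescence.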

Row | SMILES | Potency | activity change, negative = cytotoxicity [%]
38 | Cc1ccc(C(N)=O)cc1Nc1nccc(-c2cn(C(C)C)c3cnccc23)n1 | 9550 nM (active) | –
39 | Nc1ccccc1NC(=O)c1ccc(CNc2nccc(-c3cccnc3)n2)cc1 | 2610 nM (active) | –
40 | CC(C)c1cnn2c(NCc3ccccc3)cc(N[C@@H](CO)[C@H](O)CO)nc12 | 369 nM (active) | –
41 | CC(C)c1cc(C(=O)N2Cc3ccc(CN4CCN(C)CC4)cc3C2)c(O)cc1O | 293 nM (active) | –
42 | O=C(Cc1ccc(-c2ccc(OCCN3CCOCC3)cc2)cn1)NCc1ccccc1 | 131 nM (active) | –
43 | CC[C@@H]1C(=O)N(C)c2cnc(Nc3ccc(C(=O)NC4CCN(C)CC4)cc3OC)nc2N1C1CCCC1 | 36.9 nM (active) | –
44 | Cc1cc(C(=O)N2CCN(c3cccc(Cl)c3)CC2)n(-c2ccccc2)n1 | 2330 nM (active) | –
45 | Cc1nc(Nc2n[nH]c3c2CN(C(=O)N[C@H](CN(C)C)c2ccccc2)C3(C)C)c2sccc2n1 | 13100 nM (active) | –
46 | Cc1c(NC(=O)OC[C@@H]2COCCN2)cn2ncnc(Nc3ccc4c(cnn4Cc4cccc(F)c4)c3)c12 | 18500 nM (active) | –
47 | CC1(C)O[C@@H]2C[C@@H]3[C@H]4C[C@@H](F)C5=CC(=O)C=C[C@]5(C)[C@@]4(F)[C@@H](O)C[C@]3(C)[C@]2(C(=O)CO)O1 | 92.8 nM (active) | –
48 | Nc1ccn([C@@H]2O[C@H](CO)[C@H](O)C2(F)F)c(=O)n1 | 58.5 nM (active) | –
49 | C=CCn1c(=O)c2cnc(Nc3ccc(N4CCN(C)CC4)cc3)nc2n1-c1cccc(C(C)(C)O)n1 | 2610 nM (active) | –
50 | Cn1c(=O)n(-c2ccc(C(C)(C)C#N)cc2)c2c3cc(-c4cnc5ccccc5c4)ccc3ncc21 | 2610 nM (active) | –
51 | CCC1=C[C@@H]2CN(C1)Cc1c([nH]c3ccccc13)[C@@](C(=O)OC)(c1cc3c(cc1OC)N(C)[C@@H]1[C@@](O)(C(=O)OC)[C@H](OC(C)=O)[C@]4(CC)C=CCN5CC[C@]31[C@@H]54)C2 | 329 nM (active) | –
52 | CN(c1ncccc1CNc1nc(Nc2ccc3c(c2)CC(=O)N3)ncc1C(F)(F)F)S(C)(=O)=O | 3690 nM (active) | –
53 | CCNC(=O)Nc1ccc2ncc(Nc3ccc(C)cc3)nc2n1 | – | 15.5
